# Results: PubChem BioAssay (NCATS)
# Records with an inconclusive call do not appear. Where a call stands in place of a potency, no number is given. Calls of active or inactive are those of the source. The call rests on the fitted dose curve; in most records, active means well fitted cell-killing curve with a large enough effect; inconclusive means small, poorly fitted or top-dose-only effect; inactive means flat fitted curve, though single readings scatter.
# Experiment: Cell Viability - NIH 3T3 (AID 541);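 further: cells exposed to compound for 40 hours; nearly all actives have a fitted effect of over 25% in size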
# Conditions: NIH 3T3 cell viability, qHTS; activity change, negative = cytotoxicity: at 92.2 µM (top of the series)
# In short: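 Cells seeded at 1000/well, rested 5 hr at 37 °C, then dosed and incubated 40 hr at 37 °C. CellTiter-Glo added, 20 min room temperature, luminescence read. AC50 by Hill fit.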
SMILES,Potency,"activity change, negative = cytotoxicity"
CC(C#N)CCC#N (centres undefined),inactive,–
Nc1cc(Cl)ccc1Cl,inactive,–
Nc1cccc(Cl)c1,inactive,–
ClCc1ccccc1,inactive,–
CCC/C=N/O,inactive,–
COc1c(C(C)(C)C)cc([N+](=O)[O-])c(C)c1[N+](=O)[O-],inactive,–
O=S(=O)(Cl)c1ccccc1,–,-155% (active)
C=CCOCC1CO1 (centres undefined),inactive,–
c1ccoc1,inactive,–
Clc1ccccc1,inactive,–
ClC(Cl)(Cl)C(Cl)(Cl)Cl,inactive,–
CCOC(=O)C1OC1(C)c1ccccc1 (centres undefined),inactive,–
C/C=C/CC#N,inactive,–
ClC(Cl)C(Cl)Cl,inactive,–
C=CCCl,inactive,–
Oc1c(Cl)cccc1Cl,inactive,–
Brc1cccc(-c2ccccc2)c1,inactive,–
C=CCO,inactive,–
OCCCCO,inactive,–
Nn1cnnc1,inactive,–

SMILES,Potency,"activity change, negative = cytotoxicity"
BrCCc1ccccc1,inactive,–
Cc1ccccc1[N+](=O)[O-],inactive,–
CCCCOC(=O)c1ccccc1N,inactive,–
Clc1cc(Cl)c(Cl)c(Cl)c1,inactive,–
Cc1ccc(N)c(C)c1,inactive,–
C1CC2OC2CC1C1CO1 (centres undefined),inactive,–
CN(C)C(=O)Cl,inactive,–
CC(=O)NNc1ccccc1,inactive,–
Cc1ccc(N=C=O)cc1N=C=O,inactive,–
O=C(Cl)OCc1ccccc1,inactive,–
C=CC(=O)OC,inactive,–
CCN(CC)N=O,inactive,–
OCC(Cl)CCl (centres undefined),inactive,–
CC(C)CON=O,inactive,–
CC[N+](=O)[O-],inactive,–
CC(C)(Cl)[N+](=O)[O-],inactive,–
C[N+](=O)[O-],inactive,–
CC(C)OC(=O)Cc1ccccc1,inactive,–
ClCC(Br)CBr (centres undefined),inactive,–
